One compound from PubChem BioAssay AID504376 (National Center for Advancing Translational Sciences (NCATS), 2011) can be followed below.

Calls of active or inactive are those of the source. No rule for the calls is given here.

The nature of the test: Clonogenic survival assay for Identifying a Potential Treatment of Ataxia-Telangiectasia:SAR for Probe. Conditions: ATM-null F2111 fibroblasts, NCS clonogenic survival, 14 d. From the text:
NIH Chemical Genomics Center [NCGC] NIH Molecular Libraries Probe Centers Network [MLPCN] MLPCN Grant: MH089030-01 Assay Submitter (PI): Wei Zheng and Yosef Shiloh Ataxia-telangiectasia (A-T) is a devastating and progressive disease for which, there is no cure. Although A-T is a multisystem disease, it is stereotyped characterized by its neurological symptoms such as truncal ataxia, due to cerebellar cortical degeneration of the Purkinje and granule cells. Other symptoms of A-T are telangiectasias (dilated blood vessels), primary immunodeficiency, marked sensitivity to ionizing radiation (IR), chromosomal instability and predisposition to cancer. The underlying genetic cause of A-T is null mutations in the ATM (A-T mutated) gene. ATM is a nuclear serine/threonine kinase that functions as a master regulator of the cellular responses to double strand breaks (DSBs) in the DNA. Upon activation by DSBs, ATM phosphorylates a plethora of downstream targets, including KAP-1 on […]. KAP-1 phosphorylation occurs shortly in response to DSBs and mediates global chromatin relaxation, which facilitates DSB repair. To screen for small molecules that will compensate for the loss of ATM in cells derived from A-T patients, we monitored KAP-1 phosphorylation as a readout for ATM-like activity using an AlphaLISA assay. Active compounds should protect the A-T cells from the damage by NCS treatment and form normal colonies.
ATM null (F2111) cells are treated with various doses of the radiomimetic drug neocarzinostatin (NCS) and plated at densities of 200-5000 cells/[…]. 24 hr later the cells were either treated or not treated with Rottlerin, and 30 min later NCS was added for an additional 30 minutes. Then the medium was replaced with fresh medium and plates were incubated for 14 days until colonies could be visualized. After fourteen days, the cultures are fixed and stained and colonies scored manually. Colony survival in absence of NCS was normalized to 100% survival for each compound concentration.

Regarding `CC(=O)c1c(O)c(C)c(O)c(Cc2c(O)c3c(c(C(=O)/C=C/c4ccccc4)c2O)OC(C)(C)C=C3)c1O`, the survival by setting is: (at 30 µM, stronger effect = higher value) 43% (active); (measured here: 10 ng/ml NCS, no compound) 35%; (measured here: 20 ng/ml NCS, at 30 µM, stronger effect = higher value) 33%; (measured here: 40 ng/ml NCS, at 30 µM, stronger effect = higher value) 15%.
